In the supplement of paper PMC12067926:
A number with no mark means an inactive call.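 Rule for the calls: active = growth AUC significantly below the DMSO wells by Dunnett test; inactive = the rest.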

What was measured:
Test in all cases: relative growth (AUC of 72 h growth curve relative to DMSO control, dAUC) (ratio); higher = more growth (less inhibition), active = hit call of the paper
Settings in all cases: 20 µM
[1] = compound: C=CCOC(Cn1ccnc1)c1ccc(Cl)cc1Cl
Outline: (§1)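 Growth was followed as A600, read hourly for 72 h on a plate reader after brief shaking. Isolates from Icelandic stream sediments and Silwood Park soil, and whole sediment communities, were first grown to carrying capacity in Luria–Bertani medium and then diluted 1:100 into 96-well plates with each chemical at 20 µM (1% DMSO). Relative growth (dAUC) is the spline-integrated area under the curve scaled to the mean of the DMSO controls, and the values are averages of three biological replicates.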

[2] = compound: CC(=O)CC(c1ccccc1)c1c(O)c2ccccc2oc1=O
Outline: as §1

[3] = compound: CC1COc2ccccc2N1C(=O)C(Cl)Cl
Outline: as §1

[4] = compound: CCCCC(CC)CN1C(=O)[C@@H]2[C@H](C1=O)[C@@H]1C=C[C@H]2C1 (mixture of isomers)
Outline: as §1

[5] = compound: CCCCCCCCc1c(CC)nc2ncnn2c1N
Outline: as §1

[6] = compound: CCCCOCCOCCOCc1cc2c(cc1CCC)OCO2
Outline: as §1

[7] = compound: CCCOC(=O)NCCCN(C)C
Outline: as §1

[8] = compound: COC(=O)c1csc(C)c1S(=O)(=O)NC(=O)n1nc(OC)n(C)c1=O
Outline: as §1

[9] = compound: Cc1ccc(C(C)NC(=O)[C@@H](NC(=O)OC(C)C)C(C)C)cc1
Outline: as §1

[10] = compound: Cc1nn(C)c(Oc2ccccc2)c1/C=N/OCc1ccc(C(=O)OC(C)(C)C)cc1
Outline: as §1

[11] = compound: Cn1cc(C(=O)Nc2ccc(F)cc2-c2ccc(Cl)c(Cl)c2)c(C(F)F)n1
Outline: as §1

[12] = compound: Cn1cc(C(=O)Nc2ccccc2-c2cc(F)c(F)c(F)c2)c(C(F)F)n1
Outline: as §1

[13] = compound: O=C(NCc1ncc(C(F)(F)F)cc1Cl)c1c(Cl)cccc1Cl
Outline: as §1

[14] = compound: Oc1c(Cl)cc(Cl)c(Cl)c1Cc1c(O)c(Cl)cc(Cl)c1Cl
Outline: as §1

[15] = compound: S=C([S-])NCCNC(=S)[S-].S=C([S-])NCCNC(=S)[S-].[Mn+2].[Zn+2]
Outline: as §1

[16] = compound: c1ccc2[nH]c(-c3cscn3)nc2c1
Outline: as §1

| Target | relative growth [1] | relative growth [2] | relative growth [3] | relative growth [4] | relative growth [5] | relative growth [6] | relative growth [7] | relative growth [8] | relative growth [9] | relative growth [10] | relative growth [11] | relative growth [12] | relative growth [13] | relative growth [14] | relative growth [15] | relative growth [16] |
| --- | --- | --- | --- | --- | --- | --- | --- | --- | --- | --- | --- | --- | --- | --- | --- | --- |
| Arthrobacter 2 (Arthrobacter humicola) | 0.195 (active) | 0.972 | 0.871 | 0.869 | 0.929 | 0.384 (active) | 1.07 | 1 | 0.87 | 0.771 | 0.627 | 0.983 | 0.96 | 0.00995 (active) | 0.932 | 1.19 |
| Sphingomonas 2 (Sphingomonas sp.) | 0.991 | 1.2 | 1.09 | 1.07 | 1.13 | 0.821 | 0.956 | 1.14 | 1.08 | 1.14 | 0.555 (active) | 1.02 | 1.09 | 0.0196 (active) | 0.975 | 1.02 |
| Aeromonas 1 (Aeromonas sp. AE235) | 0.944 | 0.96 | 0.999 | 0.966 | 0.969 | 0.979 | 0.944 | 1.04 | 0.959 | 1.02 | 0.985 | 1.03 | 0.991 | 0.000683 (active) | 0.955 | 0.952 |
| Pseudomonas 6 (Pseudomonas sp.) | 0.901 | 1.13 | 1.09 | 1.1 | 0.937 | 1.14 | 0.948 | 1.09 | 1.12 | 1.09 | 0.974 | 1.04 | 1.05 | 0.0758 (active) | 0.926 | 0.884 |
| Neobacillus 1 (Neobacillus soli) | 0.996 | 0.98 | 0.978 | 0.974 | 0.944 | 1.04 | 1.01 | 1.07 | 0.946 | 0.942 | 0.848 | 1.02 | 1 | 0.507 (active) | 1.06 | 0.976 |
| Pseudomonas 5 (Pseudomonas baetica) | 0.962 | 1.03 | 1.08 | 0.989 | 1 | 1.01 | 0.994 | 1.04 | 1.02 | 1.05 | 0.995 | 1.05 | 1.05 | 0.501 (active) | 1.03 | 0.951 |
| Community 4 | 0.814 | 0.952 | 0.85 | 0.807 | 0.98 | 0.824 | 0.992 | 1.09 | 0.867 | 1.11 | 0.837 | 1.1 | 0.943 | 0.435 (active) | 1.13 | 0.997 |
| Flavobacterium 1 (Flavobacterium glaciei) | 0.25 (active) | 1.03 | 1.04 | 1.05 | 0.922 | 0.986 | 1.02 | 0.979 | 0.922 | 0.849 | 0.793 | 1.05 | 0.965 | 0.0158 (active) | 0.895 | 0.915 |
| Microbacterium 1 (Microbacterium arborescens) | 0.965 | 1.05 | 0.934 | 0.918 | 0.98 | 0.988 | 1.02 | 1.03 | 0.968 | 1.03 | 1.04 | 1.01 | 1.05 | 0.0384 (active) | 0.986 | 0.983 |
| Aeromonas 2 (Aeromonas sobria) | 0.874 | 0.948 | 0.962 | 0.971 | 0.986 | 0.986 | 0.999 | 1.01 | 0.993 | 1.03 | 0.936 | 0.987 | 0.974 | 0.00514 (active) | 0.907 | 0.973 |
| Carnobacterium 1 (Carnobacterium gallinarum) | 0.879 | 0.827 | 0.955 | 0.823 | 1.13 | 0.363 | 0.986 | 1.17 | 1.01 | 0.951 | 0.779 | 1 | 1.16 | 0.00936 (active) | 0.913 | 0.908 |
| Community 6 | 0.861 | 0.916 | 0.942 | 0.75 | 1.02 | 0.907 | 1.02 | 1.01 | 0.928 | 0.712 | 0.852 | 1.06 | 0.966 | 0.442 (active) | 1.16 | 1.01 |
| Aeromonas 3 (Aeromonas popoffii) | 0.933 | 0.992 | 0.988 | 0.988 | 1 | 1.04 | 1.02 | 1.03 | 1.03 | 1.01 | 0.999 | 1.04 | 1.04 | 0.00174 (active) | 1.11 | 1.04 |
| Pseudomonas 2 (Pseudomonas vancouverensis) | 0.914 | 1 | 0.989 | 1.01 | 0.969 | 0.974 | 0.987 | 1.02 | 0.996 | 1.11 | 0.967 | 1.01 | 0.98 | 0.0738 (active) | 0.947 | 0.959 |
| Arthrobacter 1 (Arthrobacter humicola) | 0.626 (active) | 1.01 | 0.901 | 0.835 | 0.931 | 1.01 | 1.04 | 1.12 | 0.932 | 1.26 | 0.846 | 0.99 | 0.993 | 0.00912 (active) | 0.994 | 0.932 |
| Community 7 | 0.922 | 1.03 | 0.994 | 0.872 | 1.03 | 1.04 | 1.12 | 1.02 | 1.08 | 1 | 1.06 | 1.05 | 1.07 | 0.468 | 1.12 | 1.03 |
